# DUSP3 inh: VHR1 phosphatase inhibitors, primary screen, biochemical, colorimetric, HTS. inhibition, % at 20 µM. recombinant VHR phosphatase, colorimetric substrate read-out. AID 1992, 2009. Dual specificity protein phosphatase 3 (Homo sapiens), P51452. actives 0.7% (n = 50,000); in the data active = inhibition above about 60%
# Target sequence (P51452 whole entry, looked up): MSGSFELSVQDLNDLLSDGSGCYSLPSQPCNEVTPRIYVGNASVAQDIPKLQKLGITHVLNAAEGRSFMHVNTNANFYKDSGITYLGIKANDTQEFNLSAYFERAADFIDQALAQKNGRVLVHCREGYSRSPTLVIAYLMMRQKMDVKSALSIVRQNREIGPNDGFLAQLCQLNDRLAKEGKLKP
# * marks the source's active call; other numbers are inactive results. Many of the other results were omitted from the sample, so hits are more common in it than they were.
SMILES,DUSP3 inh
c1ccc(Nc2nc(-c3ccccc3)[n+](-c3ccccc3)s2)cc1,97*
Cc1nc2cc(-c3ccccc3)nn2c(C)c1C,117*
CC1(C)CC(N2CN=C(N)N(C#N)C2)CC(C)(C)N1,-19
CCOc1cccc(=O)c2c(C)[nH]c(C)c12,75*
COc1cc(OC)c(OC)cc1CNc1cccc(C)c1,17
CCOc1ccc(N(CC(=O)Nc2cc(C)ccc2C)S(C)(=O)=O)cc1,-50
CCOC(=O)c1c(-c2ccc(C(C)C)cc2)csc1N,15
Cc1nc2sccn2c1C(=O)N/N=C/c1ccccc1O,-1
COc1ccc(NC(=O)C2C3CCC4C(CCC32)C4(Cl)Cl)cc1 (stereo not given),-11
CC1=NC(c2ccccc2)(c2ccccc2)c2ccccc2O1,-4
Cc1c(Cc2ccccc2)sc(NC(=O)CCc2ccccc2)c1C(N)=O,2
CN1C(=O)/C(=C\c2ccc(Sc3ccc(Cl)cc3)o2)SC1=S,62*
CCOc1ccc(NC(=O)CN(Cc2ccccc2)S(=O)(=O)c2ccc(OC)cc2)cc1,4
O=C(Nc1cccc2ccccc12)C1C(c2ccccc2)=C1c1ccccc1,100*
Cc1ccc(OCC(=O)NCCCN2CCOCC2)c(Br)c1,-36
CN(C)c1ccc(/C=N/S(=O)(=O)CCc2ccccc2)cc1,-3
COc1ccc(Cl)cc1C(=O)Nc1cccc(C)c1,-13
O=C1CC(c2ccccc2F)c2cc(Br)c3ccccc3c2N1 (stereo not given),-4
CCOc1ccc(C2Nc3ccccc3NC3=C2C(=O)CC(c2ccc(OC)cc2)C3)cc1 (stereo not given),-5
N#C/C(=C\c1ccc(-c2ccc3c(c2)COC3=O)o1)C(N)=O,35
Brc1ccc(OCCOc2cccc(/C=N/n3cnnc3)c2)cc1,7
COc1ccc(C2CC(=O)C3=C(C2)Nc2ccccc2NC3c2ccc(C)o2)cc1 (stereo not given),94*
COc1ccc(C2CC(=O)C3=C(C2)Nc2ccccc2NC3c2cccc(OC)c2OC)cc1OC (stereo not given),-1
O=c1/c(=C\c2ccccc2)sc2nc(-c3ccc(Cl)cc3Cl)nn12,-4
CCOC(=O)c1c(/N=C/c2c(O)c([N+](=O)[O-])cc3oc4c(c23)CCCC4)sc(C)c1C,-21
SMILES,DUSP3 inh
CCN(CC)c1ccc(/C=C2/SC(NC(C)=O)=NC2=O)cc1,3
CCOc1ccccc1NC(=O)c1c(N)sc2c1CCCCC2,75*
O=C(Nc1nccs1)C1(c2ccccc2)CC1(Cl)Cl (stereo not given),-6
Cc1ccccc1/C=N/Nc1ccc([N+](=O)[O-])cc1,4
O=C(O)CCC(=O)NNc1nc(-c2ccccc2)c2cc(Br)ccc2n1,-1
COCCN1C(=O)C(=O)/C(=C(/O)c2ccccc2)C1c1ccc([N+](=O)[O-])cc1 (stereo not given),5
COc1ccc(C2CC(=O)C3=C(C2)Nc2ccccc2NC3c2cccc(Br)c2)cc1 (stereo not given),1
CC(C(=O)O)n1c(O)c(/C=C2/C=Nc3ccccc32)sc1=S (stereo not given),5
S=C(Nc1ccc2c(c1)oc1ccccc12)Nc1cccc2ccccc12,106*
O=C(COc1ccc(Cl)cc1Cl)Oc1ccccc1[N+](=O)[O-],3
CCOc1cc(C2CC(=O)Nc3c2ccc2ccccc32)cc(Br)c1OC (stereo not given),-3
COc1ccc(N2C(=O)NC(=O)/C(=C/c3ccc(I)o3)C2=O)cc1,107*
O=Cc1ccc(Oc2ncnc3ccccc23)cc1,97*
COc1cc(N(C)C)c([N+](=O)[O-])cc1C(=O)N1CCCC(O)C1 (stereo not given),0
Nc1sc(=S)nc2sc3c(c12)CCN(Cc1ccccc1)C3,72*
N#CC(=C1CCCCC1)c1nc(-c2ccc([N+](=O)[O-])cc2)cs1,0
COc1ccc(C(=O)Nc2cc(C)cc(C)c2)c(OC)c1,6
N#CC1=C(S)NC(=O)C(C#N)C12CCCCC2 (stereo not given),81*
O=C(O)C1C2C=CC(C3CC23)C1C(=O)Nc1ccccc1Cl (stereo not given),-3
CCOC(=O)Cc1nnc(NC(=O)c2cccs2)s1,-31
c1ccc(NC2=Nc3cccc4cccc2c34)cc1,-9
CCc1cc(=O)oc2cc(OCc3cccc(C)c3)ccc12,2
COCCN1C(=O)C(=O)/C(=C(/O)c2ccccc2)C1c1ccccc1Cl (stereo not given),-11
COc1ccc(C2CC(=O)C3=C(C2)Nc2ccccc2NC3c2ccccc2)cc1 (stereo not given),23
O=C1c2ccccc2C(=O)C1(Nc1ccc2c(c1)oc1ccccc12)c1ccccc1,2
CN(C)c1ccc(/C=N/N2C(=O)CSC2=S)cc1,-6
CCOc1cc(/C=N/n2cnnc2)ccc1OCCOc1ccc(C)cc1,-34
Cc1cc(/C=N/n2cnnc2)c(C)n1-c1ccc(F)cc1,-5
CCN(CP(=O)(O)CN1CCOCC1)C(C)=O,2
Fc1ccc(OCCOc2ncnc3ccccc23)cc1,-13

# Screening data deposited in PubChem by Sanford-Burnham Center for Chemical Genomics.
